Hit rate of the full screen: of about 71,000 compounds, about 310 (0.44%) were called active. Not shown: some 5% with an inconclusive outcome. The sample holds actives, similar compounds and a random draw of the others, so the mix is not that of the screen. Calls follow the shape of the dose curve; as a rule, active = well fitted curve in either direction with a large enough effect; inconclusive = small, poorly fitted or top-dose-only effect, or another doubt; inactive = flat fitted curve, though single readings scatter.
Tested on: Hsp90 C-terminal peptide / TPR2A (Hop) interaction, human
Assay: qHTS Assay for Disrupters of an Hsp90 Co-Chaperone Interaction
Conditions: AlphaScreen TPR2A-His6 binding biotin-Hsp90 C-terminal peptide; series mostly up to 57 µM; activity change, negative = inhibition: at the top concentration
Source text: NIH Chemical Genomics Center [NCGC]
NIH Molecular Libraries Screening Centers Network [MLSCN]
Hsp90 (heat shock protein 90) is the essential molecular chaperone and it accounts for 1-2% of all cytosolic proteins and is critical for the activity of diverse cellular proteins that are involved in a variety of cellular processes, including development, cell cycle, and steroid hormone signaling. Its client proteins include signaling kinases such as IGF1R, Akt, v-Src, Raf-1; regulators of cell survival such as Bcr-Abl; and transcription factors such as mutated p53, estrogen and progesterone receptors. Hsp90 has emerged as an important target for cancer treatment due to its essential role in maintaining transformation and regulating the function of oncogenic signaling proteins.
The in vivo function of Hsp90 is regulated by the binding and hydrolysis of ATP at its N-terminal. Geldanamycin binds to ATP site and inhibit Hsp90 function. Geldanamycin and its analogues are under clinical trials in cancer patients.
This domain contains the binding site for tetratricopeptide repeat (TPR) domains on HOP (Hsp Organizing Protein). TPR is a structural motif used by a significant number of cochaperones by which the in vivo function of Hsp90 is regulated. TPR2A on HOP binds specifically to MEEVD motif of the C-terminal of Hsp90.
A homogeneous AlphaScreen is developed to assess the interaction between TPR2A and MEEVD motif of the C-terminal of Hsp90 by using the isolated TPR2A domain and a synthesized 20mer Hsp90 C terminal peptide. AlphaScreen is two bead-based proximity-dependent chemical energy transfer luminescent assay platform. TPR2A-His-6 and biotinylated Hsp90 C terminal peptide will bring streptavidin donor beads and nickel chelate acceptor beads to a proximity range (less than 200 nm), and subsequently lead a chemical luminescent reaction upon exciting donor beads with 680 nm laser. Inhibition of TPR2A and MEEVD motif interaction by small molecules could attenuate or abolish this chemical luminescent reaction.
Counter screening: Biotinylated-His-6 (PerkinElmer) can be utilized as a counter screen, as it serves as a linker to bring streptavidin beads and nickel chelate beads together. The counter screen can exclude alpha screen platform false positives due to small molecules being metal chelators, biotin analogues and imidazole analogues, or due to interfering with oxygen release from donor beads. Such an assay should be utilized to qualify any activity observed in this screen.
NCGC Assay Protocol Summary:
The assay was performed on 1536-well white plate (untreated solid bottom). Liquids were dispensed by 1536-well plate washer (Kalypsys, San Diego, CA). Plates were read on EnVision (PerkinElmer, Boston, MA).TPR2A-His6 was produced using a bacteria expression system and purified using a well developed method (Ghosh et al., 2000). Hsp90 C terminal 20-mer peptide with or without an N-terminal biotin group are synthesized using automated solid phase synthesis by the Yale Keck facility. The composition of assay buffer was (in mM) 25 HEPES, 100 KCl, 2 MgCl2 and 2 DTT; 0.1% BSA and 0.01% Tween-20. TPR2A-His6 binding to biotin-Hsp90 will bring streptavidin donor beads and nickel chelate acceptor beads (PerkinElmer) together and can be measured by Alpha reading by EnVision (PerkinElmer). Free Hsp90 blocks biotin-Hsp90 binding to TPR2 and serves as a positive control in the current asssay.
The assay was performed at room temperature. All compounds were screened as titrations from […] to 46 uM final concentration. The assay was performed in 1536-well format plates (untreated white solid bottom, Corning Inc.) as follows:
Sequence,Parameter,Value,Description
1,Reagent,3 uL TPR2A-His6,Final concentration was 5nM
2,Compound,23 nL,Final titration was from 0.7 nM to 46 uM
3,Time,15 minutes,Room temperature
4,Reagent,1 uL biotin-Hsp90,With and without free Hsp90. Final concentration was 10 nM for biotin-Hsp90 and 10uM for free Hsp90.
5,Time,1 hour,Room temperature
[…]
% is scaled to controls: 0 for no effect and ±100 for the full control effect; potency is read from the fitted curve at half-maximal effect.

Structure (SMILES) | activity change, negative = inhibition | Potency
O=C(O)C1CCCN1S(=O)(=O)c1ccc2c(c1)CCC2 (stereo unspecified) | 0.639% (inactive) | –
COc1ncc2nc(-c3ccc(Cl)cc3)c(=O)n(-c3ccccc3)c2n1 | -0.152% (inactive) | –
CCOC(=O)CNC(=O)CSc1nnc(-c2cccc(OC)c2)n1CC | 0.037% (inactive) | –
COC(=O)[C@@]1(Cc2ccc(OC)cc2)[C@H]2c3cc(C(=O)N4CCCC4)n(Cc4ccc(OC(F)(F)F)cc4)c3C[C@H]2CN1C(=O)c1ccccc1 | -21% (inactive) | –
CCCCN(CCCC)C(=O)CCS(=O)(=O)c1ccc2c(c1)n(C)c(=O)c(=O)n2C | -3.15% (inactive) | –
Cc1ccnc(NC(=O)c2ccc(NC(=O)c3ccco3)cc2)c1 | -4.27% (inactive) | –
CCOC(=O)N1CCN(Cc2nc3c(c(=O)n(C)c(=O)n3C)n2Cc2ccccc2)CC1 | -0.895% (inactive) | –
COc1ccccc1CNc1nc(-c2c(C)noc2C)nc2ccccc12 | 6.78% (inactive) | –
COc1ccc(C(=O)Nc2c(N)nc(SCC(=O)N3CCC(C)CC3)[nH]c2=O)cc1OC | -3.46% (inactive) | –
CN1CCN(c2cc(=O)n(-c3ccc(Cl)cc3)c(=O)[nH]2)CC1 | inactive | –
CS(=O)(=O)N1CCC2(CC1)CN(Cc1ccccc1)C2 | -3.42% (inactive) | –
COc1cccc(N(CC(=O)Nc2cccc(F)c2)S(C)(=O)=O)c1 | -1.99% (inactive) | –
CCCS(=O)(=O)N1CCC(C(=O)NCCCN(C)Cc2ccccc2)CC1 | 2.07% (inactive) | –
CC(C)Cn1c(CN(Cc2ccccc2)Cc2ccccc2)nc2c1c(=O)n(C)c(=O)n2C | 2.13% (inactive) | –
CCCCC/C=C/C=C/C=O | 0.076% (inactive) | –
c1ccc2c(Nc3ccncc3)nc(-c3ccc4c(c3)OCO4)nc2c1 | -7.62% (inactive) | –
CS(=O)(=O)N1CCC2(CC1)CN(Cc1cc(C(F)(F)F)cc(C(F)(F)F)c1)C2 | 0.858% (inactive) | –
Cc1ccc(Br)cc1 | 1.28% (inactive) | –
Cc1noc(C)c1-c1cc(NCc2cccnc2)ncn1 | -0.41% (inactive) | –

Structure (SMILES) | activity change, negative = inhibition | Potency
Fc1cccc(/C=N\N=C/c2cccc(F)c2)c1 | 1.39% (inactive) | –
C[C@@H]1O[C@@H](O[C@@H]2[C@@H](O)[C@H](OCCc3ccc(O)c(O)c3)O[C@H](CO[C@@H]3O[C@H](CO)[C@@H](O)[C@H](O)[C@H]3O)[C@H]2OC(=O)/C=C/c2ccc(O)c(O)c2)[C@H](O)[C@H](O)[C@H]1O | inactive | –
Cc1cc(Cl)ccc1OCC(=O)Oc1c(Cl)c(Cl)c(Cl)c(Cl)c1Cl | 0.356% [at 11 µM] (inactive) | –
Cc1ccc2[nH]c(=O)c(-c3nc4c(C)cccn4c3NCc3ccco3)cc2c1 | -10.2% (inactive) | –
CC(C)NC(=O)N1CC[C@@]2(CCCN(C(=O)c3ccco3)C2)C1 | 1.72% (inactive) | –
CC1=C(C(=O)Nc2ccccc2)C(c2cccs2)C(C#N)=C(SCC#N)N1 (stereo unspecified) | -27.6% (inactive) | –
c1cncc(CNc2ccnc(-c3ccc4c(c3)OCO4)n2)c1 | -6.94% (inactive) | –
COc1ccc(C[C@H](N)C(=O)N[C@@H]2[C@H](O)[C@H](n3cnc4c(N(C)C)ncnc43)O[C@@H]2CO)cc1 | -4.16% [at 26 µM] (inactive) | –
Cc1cc(=O)[nH]c(SCC(=O)N2c3ccccc3CC2C)n1 (stereo unspecified) | 3.13% (inactive) | –
Cn1c(=O)c(-c2ccccc2)nc2cnc(N3CCNCC3)nc21 | inactive | –
O=C(c1ccco1)N1CCC2(CC1)CCN(c1ncccn1)CC2 | 0.252% (inactive) | –
OC(CCl)CCl | -5.37% (inactive) | –
O=C1CCCc2c1[nH]c1ccc(Br)cc21 | -0.77% (inactive) | –
Cc1cccc2cc(C#N)c(N3CCCC3)nc12 | – | 31.6 µM [activator] (active)
COc1ccc(CC(=O)Nc2ccc3c(c2)CCC3)cc1S(=O)(=O)N1CCOCC1 | -4.91% (inactive) | –
Cc1cnc(CNc2nc(-c3cccnc3)nc3ccccc23)cn1 | -7.89% (inactive) | –
CO[C@@H]1/C=C\O[C@]2(C)Oc3c(C)c(O)c4c(O)c(c(CN(C)C)c(O)c4c3C2=O)NC(=O)/C(C)=C\C=C[C@@H](C)[C@@H](O)[C@H](C)[C@@H](O)[C@H](C)[C@H](OC(C)=O)[C@@H]1C | -3.79% [at 11 µM] (inactive) | –
CC(=O)/C(C)=N\O | 0.893% (inactive) | –
CC(NC(=O)c1ccco1)C(=O)Nc1nc(-c2ccccn2)cs1 (stereo unspecified) | – | 10 µM (active)

Structure (SMILES) | activity change, negative = inhibition | Potency
COC(=O)[C@@H](NC(=O)NCc1cccc(OC)c1)C(C)C | -1.2% (inactive) | –
S=c1[nH]nc(SCc2ccccc2Cl)c2[nH]cnc12 | -1.97% [at 11 µM] (inactive) | –
C=CCn1c(COc2ccccc2F)nnc1SCC(=O)N1CC(=O)Nc2ccccc21 | -3.33% (inactive) | –
N=C(CC(=O)Nc1ccccn1)c1ccccc1 | -0.76% [at 11 µM] (inactive) | –
c1ccc(Oc2ccccc2)cc1 | -0.703% (inactive) | –
COCCn1c(=O)c(CCc2ccccc2)nc2cnc(N3CCNCC3)nc21 | -2.61% (inactive) | –
O=C(O)c1ccc(COCC(F)(F)F)cc1 | -3.8% (inactive) | –
N#Cc1ccccc1-c1ccc2ncnc(NCc3cccnc3)c2c1 | -3.83% (inactive) | –
ON=C1/C(=N\O)CC2(C/C1=N/O)OCCO2 | – | 12.6 µM (active)
COc1cccc(-n2c(SCC(=O)NC3CCCCC3)nc3n[nH]c(C)c3c2=N)c1 | -1.24% (inactive) | –
CCCC[C@@H]1C[C@H]1C(NC(=O)c1ccc(-c2ccccc2)cc1)c1ccc(-c2ccccc2)cc1 (stereo partly specified) | -4.75% (inactive) | –
O=c1[nH]c(=O)n([C@H]2C[C@H](O)[C@H](CO)O2)cc1Br | -2.56% (inactive) | –
O=C(c1cccnc1NCc1ccccc1)N1CCOCC1 | -6.22% (inactive) | –
O=C(O)C1CCN(c2ncnc3ccc(-c4ccccc4C(F)(F)F)cc23)CC1 | -3.83% (inactive) | –
CC1(CCC(=O)OC2CCCCC2)OCCO1 | -2.62% [at 11 µM] (inactive) | –
CCOC(=O)c1c(NC(=O)CSc2nnc(Cc3csc(N)n3)n2C)sc(C)c1C | – | 25.1 µM (active)
COc1cccc(N2C(=O)C3CCCN3C2c2ccc(F)cc2)c1 (stereo unspecified) | -1.72% (inactive) | –
CCCc1cc(=O)[nH]c(SCC(=O)OCc2ccccc2)n1 | -3.02% (inactive) | –

From PubChem BioAssay AID595 (National Center for Advancing Translational Sciences (NCATS), 2007)
